Assay outcomes as filed in PubChem BioAssay.
NPSR antagonist: qHTS Assay for Antagonists of the Neuropeptide S Receptor: cAMP Signal Transduction; Q6W5P4; CHO-NPSR cells, cAMP TR-FRET, antagonist mode; Potency, µM (highest dose often 38.3 µM), inactives show at the top dose activity change, negative = inhibition, actives largely listed as inhibitors; 220,000 compounds, 1% hits; also: % is scaled to controls: 0 for no effect and ±100 for the full control effect; nearly all actives have a fitted effect of over 50% in size
Epigenetic derep: Quantitative High-Throughput Screen for Regulators of Epigenetic Control. murine LDR cells, GFP reporter derepression, 30 h. Potency, µM (top dose mostly 53.9 µM), for the others: at the top dose GFP activation, actives largely listed as activators. 280,000 compounds, 0.2% hits. AID 1865, 2009; also: % of control where 0% means no effect; nearly all actives have a fitted effect of over 60% in size
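Murine LDR cells bearing a silenced CMV-driven GFP reporter were exposed to compound for 30 h at 37 C. After PBS washes, GFP-positive cells (20-120 um objects) counted by laser-scanning microplate cytometry.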
JMJD2E inh: qHTS Assay for Inhibitors of Human Jumonji Domain Containing 2E (JMJD2E) | Lysine-specific demethylase 4E (Homo sapiens), B2RXH2 | JMJD2E catalytic domain, FDH-coupled NADH fluorescence (FDH is formaldehyde dehydrogenase) | Potency, µM (series often up to 57.1 µM), for inactives: top-dose activity change, negative = inhibition, most hits filed as inhibitors | 230,000 compounds, 1.6% hits; active = well fitted inhibition curve with a large enough effect, not every such curve was filed as active; inconclusive = small, poorly fitted or top-dose-only effect, or another doubt; inactive = no such curve, though single readings can be large or run the other way;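 also: 0% = wells with enzyme and -100% = buffer wells without enzyme; nearly all actives have a fitted effect of over 50% in size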
KAT2A inh: qHTS Assay for Inhibitors of GCN5L2; GCN5L2 HAT assay, ThioGlo1 CoA-SH fluorescence; Potency, µM (highest dose often 58.9 µM), for the others: at the top dose activity change, negative = inhibition, usual class: inhibitors; 390,000 compounds, 0.21% hits; AID 504327, 2011; also: % is scaled to controls: 0 for no effect and ±100 for the full control effect
Target sequence (Q92830 whole entry, looked up): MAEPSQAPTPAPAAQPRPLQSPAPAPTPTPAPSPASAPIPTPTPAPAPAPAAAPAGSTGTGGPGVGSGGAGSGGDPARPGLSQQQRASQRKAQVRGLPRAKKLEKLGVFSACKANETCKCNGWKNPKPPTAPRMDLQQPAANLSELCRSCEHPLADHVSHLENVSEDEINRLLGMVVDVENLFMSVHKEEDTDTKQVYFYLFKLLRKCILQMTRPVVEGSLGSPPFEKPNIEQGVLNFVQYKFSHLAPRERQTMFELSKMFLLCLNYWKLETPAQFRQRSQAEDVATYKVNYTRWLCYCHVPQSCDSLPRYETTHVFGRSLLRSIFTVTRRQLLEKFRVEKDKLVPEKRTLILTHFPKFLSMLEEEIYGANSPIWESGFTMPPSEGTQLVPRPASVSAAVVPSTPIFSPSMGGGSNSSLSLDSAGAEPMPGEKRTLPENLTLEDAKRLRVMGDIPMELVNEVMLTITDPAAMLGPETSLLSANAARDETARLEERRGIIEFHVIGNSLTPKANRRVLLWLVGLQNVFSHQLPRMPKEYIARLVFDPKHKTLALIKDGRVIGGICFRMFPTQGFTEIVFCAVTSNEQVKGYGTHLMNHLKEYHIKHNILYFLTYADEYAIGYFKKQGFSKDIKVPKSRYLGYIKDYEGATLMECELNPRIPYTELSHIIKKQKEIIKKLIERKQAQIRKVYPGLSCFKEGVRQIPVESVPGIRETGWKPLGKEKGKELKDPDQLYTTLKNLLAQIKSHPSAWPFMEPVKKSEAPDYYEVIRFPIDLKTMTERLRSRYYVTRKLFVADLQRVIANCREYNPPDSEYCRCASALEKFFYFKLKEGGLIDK
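GCN5L2 (20nM final) in 50mM HEPES, 0.1mM EDTA pH 7.5, 0.01% Tween-20 was preincubated 15 min at room temperature with compound, then given ThioGlo1 (50uM), H3(1-25) peptide (75uM) and acetyl-CoA (70uM); CoA-thiol fluorescence (Ex340/Em540) was read at 0 and 20 min.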
Sfp inh: qHTS Assay for Inhibitors of Bacillus subtilis Sfp phosphopantetheinyl transferase (PPTase). 4'-phosphopantetheinyl transferase ffp (Bacillus subtilis), Q9F4F7. Biochemical Sfp PPTase activity, qHTS. Potency, µM, for the others: largest response in the series, negative = inhibition, hits mostly inhibitors. 310,000 compounds, 3.5% hits. AID 1490, 2009;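 also: the enzyme is Sfp with the accession as filed and its product quenches rhodamine fluorescence; 0% = enzyme reaction without inhibitor and -100% = no enzyme wells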
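Fluorescence-quenching assay: 15 nM Sfp-PPTase preincubated 15 min at room temperature with compound, then 5 uM rhodamine-CoA and 12.5 uM BHQ-2-labelled YbbR peptide added. Fluorescence (ex 525/em 598 nm) read at start and after 30 min; difference gives rate.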
IMPase Li cell: qHTS Assay for Identifying the Cell-Membrane Permeable IMPase Inhibitors: Potentiation with Lithium; CHO-M1 cells, IP1 TR-FRET (IP-One), carbachol + lithium; Potency, µM (titrated, usually from 59.4 µM), for the others: top-dose activity, negative = IMPase inhibition, actives largely listed as inhibitors; 210,000 compounds, 0.35% hits; AID 1457, 2008;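 also: IP1 builds up when IMPase is blocked and the TR-FRET signal falls; plate controls were basal vehicle for no effect and high inhibitor control for full effect; nearly all actives have a fitted effect of over 50% in size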
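CHO-M1, 2000 cells/well, 16–30 h culture; cpd + low Li+, 30 min 37C; lysis with d2-IP1/Eu-anti-IP1 Ab, 10 min RT; TR-FRET 665/620 ratio and 620 channel; AC50 via Hill.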
The depositor's hits bear a star; ? = inconclusive; · = no result shown; [ ] = dose if it differs, or a comment. Hits are enriched below; roughly 3.6% of the tested compounds scored in any of these assays. Unless noted, calls follow the shape of the dose curve; as a rule, active = well fitted curve in the direction sought with a large enough effect; inconclusive = small, poorly fitted or top-dose-only effect, or another doubt; inactive = no such curve, though single readings can be large; an effect the other way counts as inactive or inconclusive. Potency is read from the fitted curve at half-maximal effect.

SMILES	NPSR antagonist	Epigenetic derep	JMJD2E inh	KAT2A inh	Sfp inh	IMPase Li cell
O=C(Nc1nnc(CCS(=O)(=O)c2ccc3ccccc3c2)s1)c1cccs1	?	-1%	-4%	0%	10%	11µM*
CCOC(=O)c1cnc(Nc2nc3ccccc3o2)nc1CSC(=S)N(CC)CC	0.5µM*	?	-7%	-17%	14%	7%
CCCCN1C(=O)C(O)=C(C(C)=O)C1c1ccccc1 (centres undefined)	-5%[46.1 µM]	0%	-18%	-3%[0.501 µM]	6%	-18%[38.3 µM]
CN(C)C(=S)NC1CCS(=O)(=O)C1 (centres undefined)	9%	-1%	-4%	-9%	18%	0%
CC(=O)C(C(C)=O)c1c(Cl)c(O)c(O)c2c(C(=O)c3ccccc3)coc12	-14%[46.1 µM]	?	16µM*	-11%	6.3µM*	10%[38.3 µM]
COC(=O)c1c(NC(=O)COc2ccc(Cl)cc2C)sc2c1CCCCC2	·	-1%	·	1%	·	·
S=c1nc[nH]c2c1[nH]c1ccccc12	?	-3%	?	-5%	-25%	4.5µM*
CC1CCN(c2ccc(-c3cccc(NS(=O)(=O)c4ccc(F)cc4F)c3)nn2)CC1	·	-3%	·	-23%	·	·
O=C(O)CSc1c2c(nc3cc(C(=O)NCCN4CCOCC4)ccc13)CCC2	20%	5%	-21%	-9%	89µM*	·
Cc1cc(C)c2c(n1)SCCN2C(=O)Nc1ccc(C(=O)Nc2ccc(C(C)C)cc2)cc1	·	?	·	-10%	·	·
CCOc1ccccc1NC(=O)c1cc2c(=O)oc3ccccc3c2s1	·	0%	·	20%	·	·
CCCn1c(=NC(=O)c2ccco2)c(C(=O)OCC)cc2c(=O)n3ccccc3nc21	?	1%	?	-4%	?	10%[38.3 µM]
COC(=O)c1c(NC(=S)NN2CCN(C)CC2)sc2c1CCC(C)C2 (centres undefined)	-19%	-1%	-5%	-3%	?	20%
CC(C)c1ccc(-c2cc(C(=O)NN3CCN(C)CC3)c3ccccc3n2)cc1	-13%	-11%	-3%	0%	40µM*	-4%
COc1ccc(N=C2S/C(=C\c3ccc(N4CCOCC4)o3)C(=O)N2CCc2c[nH]c3ccccc23)cc1	?	?	-9%	-12%	4µM*	28%[38.3 µM]
O=C(Cn1cc(S(=O)(=O)Cc2ccc(F)cc2)c2ccccc21)NCc1ccccc1Cl	·	-1%	·	-26%	·	·
Cc1cccc(NC(=O)CSc2nnc(-c3ccco3)c(-c3ccco3)n2)c1	22%	1%	-19%	-3%	7.9µM*	9%
OC(CNCCc1ccc(C(F)(F)F)cc1)COc1cccc2ccccc12 (centres undefined)	?	0%	16%	-9%	25µM*	17%
COC(=O)C1=C(C(=O)OC)[C@@H]2N(Cc3ccccc3)c3ccccc3[C@@]23C[C@@H](C(=O)OC)N(S(=O)(=O)c2ccc([N+](=O)[O-])cc2)C3=N1	·	·	0%[11.4 µM]	·	-3%	10%
NC(=O)c1sc2nccc(Nc3ccccc3)c2c1N	-14%[46.1 µM]	1%	?	-14%	40µM*	10%[38.3 µM]
O=C(NCCCN1CCN(c2ccc(F)cc2)CC1)c1sc2ncccc2c1-n1cccc1	·	-1%	·	-7%	·	·
Cc1c(N=Nc2ccc(O)cc2)c(=O)n(-c2ccccc2)n1C	-15%	-3%	1%	-2%	13%	41%
Cc1ccc(-c2cc(-c3ccccc3)c3c(N)c(S(C)(=O)=O)sc3n2)cc1	-4%[46.1 µM]	3%	?	?	?	10µM*
Cc1nc2ncccn2c1-c1csc(Nc2ccccc2)n1	3%	-1%	?	0%	56µM*	15%
Cc1nn(-c2nnc(C)c(=O)[nH]2)c(C)c1SCC(=O)Nc1ccc(F)cc1	1%[46.1 µM]	0%	0%	?	32µM*	23%[38.3 µM]
SMILES	NPSR antagonist	Epigenetic derep	JMJD2E inh	KAT2A inh	Sfp inh	IMPase Li cell
CC(C)(C)C(=O)/C(=C\c1ccc([N+](=O)[O-])cc1)n1cncn1	-10%[46.1 µM]	-1%	-21%	0%	14µM*	21%
CCCCCCCCCCOC(=O)Cn1c(COc2cccc(C)c2)[n+](C)c2ccccc21	·	·	·	-25%	56µM*	·
O=C1/C(=C\c2ccco2)SC(=S)N1Cc1ccccc1	-16%[46.1 µM]	0%	-14%	-5%	?	3%[38.3 µM]
Cn1c(=O)n(C)c2cc(/C=N/NC(=O)c3ccc(Cl)cc3Cl)ccc21	-20%[46.1 µM]	-2%	-10%	-3%	15%	8%[38.3 µM]
CC[C@H]1C(c2cccc(Cl)c2)=NN(c2ccccc2)[C@@H]1CO	·	0%	·	-17%[88.6 µM]	17%	22µM*
Cc1ccc(-n2nc(C(=O)N3CCN(c4cccc(C(F)(F)F)c4)CC3)c3c4ccccc4n(C)c3c2=O)cc1	·	1%	·	-1%	·	·
Cc1ccccc1NC(=O)c1c(C)[nH]c(=S)c(C#N)c1-c1ccco1	-16%[46.1 µM]	0%	-14%	44%	56µM*	0%
CCCN1C(=O)/C(=C/c2ccc(C)o2)SC1=Nc1ccc(OCC)cc1	-13%[46.1 µM]	0%	-16%	-1%	7.9µM*	7%[38.3 µM]
C=CCN1C(=O)/C(=C/c2ccc(-c3ccc(F)cc3)o2)SC1=S	·	·	·	2%	56µM*	·
Cc1nc2sccn2c1-c1csc(NCc2ccccc2)n1	-28%[46.1 µM]	-1%	-19%	-4%	-16%	33%[38.3 µM]
O=C(NCc1ccco1)C1CCCN(S(=O)(=O)c2ccc(-n3cnnn3)cc2)C1 (centres undefined)	9%[46.1 µM]	-1%	?	-10%	40µM*	-12%[38.3 µM]
O=C(Nc1ccccc1)c1sc2cc(C(F)(F)F)cnc2c1-c1cccs1	10µM*	4%	?	-2%	1%	24%[38.3 µM]
C[C@@H](/C=C/c1ccc2ccccc2c1)C1COC(=O)C[C@H]1O (some centres undefined)	·	·	·	·	-12%	·
CNC(=O)COC(=O)/C=C/c1cn(-c2ccccc2)nc1-c1ccc(C)o1	20%	0%	?	-13%	50µM*	·
NC(=O)COc1c(-c2ccco2)oc2ccccc2c1=O	5%	-4%	-23%	0%	89µM*	0%
CC12CCC=CC1C(c1ccc3ccccc3c1C=Cc1ccccc1)N(Cc1ccccc1)C2=O (centres undefined)	·	·	·	·	0%	·
Cc1cc(C)c2oc(C(=O)Nc3sc4c(c3C(=O)NCc3ccco3)CCCC4)cc(=O)c2c1	·	-2%	·	0%	·	·
